Test results published in PubChem BioAssay (Tox21).
Activity calls are given as the source filed them. Where a call stands in place of a potency, no number is given. Calls come from the whole dose curve; as a rule, active = well fitted activation curve with a large enough effect in the repeat runs; inconclusive = weak or mixed curves; inactive = flat fitted curve, though single readings scatter.

assay: Caspase-3/7 induction in CHO-K1 cells by small molecules, qHTS assay (AID 1346980); settings: CHO-K1 caspase-3/7 induction, Caspase-Glo luminescence, 17 h; series mostly up to 92.4 µM; note: nearly all actives have a fitted effect of over 15% in size
Method in brief: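 Wild-type CHO-K1 cells exposed to compounds for 17hr at 37 C, 5% CO2. Caspase-3/7 activity then measured by Caspase-Glo 3/7 luminescence after 30min at room temperature.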
Potency is the fitted concentration of half-maximal effect.

SMILES | Potency
C=C(C#N)C(=O)OCC | inactive
OCC#CCO | inactive
CN(C)c1cccc(O)c1 | inactive
O=[N+]([O-])c1cc(N(CCO)CCO)ccc1NCCO | inactive
CCCCOCCOCCOC(=O)CCCCC(=O)OCCOCCOCCCC | inactive
CCC(=O)O | inactive
CC1Cc2ccccc2N1NC(=O)c1ccc(Cl)c(S(N)(=O)=O)c1 (centres undefined) | inactive
CCOC(=O)C1OC1c1ccccc1 (centres undefined) | inactive
CCCCCCCCCCC=CC1CC(=O)OC1=O (centres undefined) | inactive
CCOC(=O)[C@H](CCc1ccccc1)N[C@@H](C)C(=O)N1Cc2ccccc2C[C@H]1C(=O)O | inactive
NC(=O)/N=N/C(N)=O | inactive
CCCCCCCCCC(=O)O | inactive
Nc1c(S(=O)(=O)O)cc(Br)c2c1C(=O)c1ccccc1C2=O | inactive
C/C=C(C)/C=C/C=C(C)C | inactive
O=S(=O)(Oc1ccc(Cl)cc1Cl)c1ccccc1 | inactive
COC(=O)c1ccccc1O | inactive
CCc1ccccc1O | inactive
COC(=O)Nc1nc2ccc(Sc3ccccc3)cc2[nH]1 | 54.5 µM (active)
CC#C[C@]1(O)CC[C@H]2[C@@H]3CCC4=CC(=O)CCC4=C3[C@@H](c3ccc(N(C)C)cc3)C[C@@]21C | inactive
Nc1nc2ncc(CNc3ccc(C(=O)N[C@@H](CCC(=O)O)C(=O)O)cc3)nc2c(=O)[nH]1 | inactive

SMILES | Potency
Oc1c(Cl)cc(Cl)c(Cl)c1Cl | inactive
O=C1N=C(O)CN1/N=C/c1ccc(-c2ccc([N+](=O)[O-])cc2)o1 | inactive
c1ccc2[nH]cnc2c1 | inactive
CCCCCCC(C)(C)S | inactive
CC1(C)O[C@@H]2C[C@H]3[C@@H]4C[C@H](F)C5=CC(=O)CC[C@]5(C)[C@H]4[C@@H](O)C[C@]3(C)[C@]2(C(=O)CO)O1 | inactive
CC1=C(CC(=O)O)c2cc(F)ccc2/C1=C\c1ccc(S(C)=O)cc1 (centres undefined) | inactive
CC(C)n1c(/C=C/[C@@H](O)C[C@@H](O)CC(=O)O)c(-c2ccc(F)cc2)c2ccccc21 | inactive
Cc1ccc(N)c(S(=O)(=O)O)c1 | inactive
CC[Si](OC(C)=O)(OC(C)=O)OC(C)=O | inactive
CC1(C)CC(N=C=O)CC(C)(CN=C=O)C1 (centres undefined) | inactive
CCc1ccc(O)cc1 | inactive
O=c1c(-c2ccc(O)cc2)coc2cc(O)ccc12 | inactive
C=C(C)C(=O)OCCCCCC | inactive
CCCCC(CC)C(=O)OCCOCCOCCOC(=O)C(CC)CCCC (centres undefined) | inactive
O=C(c1cc(O)c(O)c(O)c1)c1ccc(O)c(O)c1O | inactive
CCCCCCCCCCCCOCC1CO1 (centres undefined) | inactive
Cc1cc(O)c2c(c1)C(=O)c1cc(O)cc(O)c1C2=O | inactive
CCOC(=O)/C=C\C(=O)OCC | inactive
CC(C)(C)C1CCC(O)CC1 (centres undefined) | inactive
